Our source for the growth values is PubChem BioAssay (NCI).

Assay in all cases: NCI-60 one-dose screen, 48 h (100 = growth as untreated, 0 = no growth, -100 = all killed)
What all share (conditions): 10 µM unless noted

The test system of experiment [1] is SR leukemia.
Experiment [2] deals with RPMI-8226 leukemia.
The test system of experiment [3] is OVCAR-8 ovarian.
Experiment [4] relates to OVCAR-4 ovarian.
For experiment [5], the system named is SK-OV-3 ovarian.
The subject of experiment [6] is IGROV1 ovarian.
Experiment [7] deals with OVCAR-3 ovarian.
Experiment [8] concerns HS 578T breast.
Experiment [9] deals with NCI/ADR-RES ovarian.
The test system of experiment [10] is OVCAR-5 ovarian.

Structures are written as SMILES. Several values for one entry are separate records, joined by “and”; a condition that tells them apart may be missing. Equal entries are not always repeated. The panel holds about 83,000 compounds, 20% with a hit somewhere; the sample as a whole holds those more often.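 Step 1: grow cells in 96-well plates. Step 2: add test compound at a single concentration. Step 3: incubate 48 h. Step 4: record percent growth.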 Activity calls are given as the source filed them. The calls were made as follows: active = growth percent below 10; inactive = the rest.

On to `CCN1CCN(CC(=O)Nc2nc3ccc(NCc4ccc(C)cc4)cc3s2)CC1`, for which the growth in experiment [1] was 7.22% (active); in experiment [2], 48.8% (inactive); in experiment [3] it was 85.9% (inactive); in experiment [4], 75% (inactive); in [5], 91.5% (inactive); in [6], 91.4% (inactive). The growth in [7] is 70.3% (inactive); in experiment [8] it was 84.9% (inactive).

In the case of `N#Cc1c(N)nnn1Cc1cc(=O)oc2ccc(O)cc12`, the growth in experiment [1] is 95.3% (inactive); in experiment [3], 100% (inactive); in experiment [4], 110% (inactive); in experiment [5], 112% (inactive); in [6], 112% (inactive); in experiment [8] it was 99% (inactive). Besides, the growth in experiment [9] is 111% (inactive).

On to `O=C(NNC(=S)Nc1ccccc1)c1ccncc1`, for which the growth in experiment [1] was 99.2% (inactive); in experiment [3] it was 104% (inactive); in [10], 107% (inactive); in [4] it was 116% (inactive); in experiment [5], 118% (inactive); in [6], 106% (inactive). Besides, the growth in experiment [7] was 114% (inactive); in experiment [8], 132% (inactive); in experiment [9], 105% (inactive).

Turning to `COc1cc(-c2nc3occn3c2-c2ccnc(NCCCNS(=O)(=O)c3ccc(O)cc3)n2)ccc1F`, the growth in [1] is 74.2% (inactive); in experiment [3], 98.4% (inactive); in experiment [10], 138% (inactive); in experiment [4], 129% (inactive); in [5], 82.4% (inactive); in [6], 97.8% (inactive). Besides, the growth is 117% (inactive) in experiment [7], 93% (inactive) in [8] and 104% (inactive) in experiment [9].

For the molecule `Cc1ccc(C(=O)N(CCCN)[C@@H](c2nc3cc(Cl)ccc3c(=O)n2Cc2ccccc2)C(C)C)cc1`, the growth in [1] is -32% (active); in [3], -11.7% (active); in [10], -17.5% (active); in experiment [4], 33.3% (inactive); in experiment [5] it was 38.6% (inactive); in [6], 8.41% (active). In addition, the growth in experiment [7] is -13.7% (active); in experiment [8], -12.8% (active); in experiment [9] it was -30.1% (active).

Take `CC1=CC(C)(C)NC(=S)N1c1ccc(Cl)cc1`: the growth is 97.8% (inactive) and 93% (inactive) in [1]; 100% (inactive) in experiment [2]; 100% (inactive) and 104% (inactive) in [3]; 103% (inactive) in experiment [4]; 122% (inactive) and 93.2% (inactive) in [5]; 96.4% (inactive) in [6]. In addition, the growth in experiment [8] is 102% (inactive) and 113% (inactive); in experiment [9], 103% (inactive) and 112% (inactive).

Turning to `Cc1nc2sc(C(=O)Nc3cccc(Cl)c3C)c(N)c2cc1C(O)c1ccccc1` (centres undefined), the growth is 7.23% (active) in experiment [1]; 11.8% (inactive) in [3]; 37.5% (inactive) in experiment [10]; 55.6% (inactive) in [4]; 32.9% (inactive) in [5]; 21.8% (inactive) in experiment [6]. Besides, the values for the growth in experiment [7], in experiment [8] and in [9] were 4.1% (active), 23.4% (inactive) and 3.99% (active), respectively.

As to `COC(=O)c1nc(-c2ccccc2)oc1S(=O)(=O)N(C)CCO`, the growth in experiment [1] was 8.68% (active); in experiment [3], 85.6% (inactive); in experiment [10], 82.5% (inactive); in experiment [4], 77.4% (inactive); in [5], 89.8% (inactive); in experiment [6], 69.2% (inactive). The growth in [7] is 34.7% (inactive); in [8], 99.5% (inactive); in [9], 97.2% (inactive).

Regarding `CC1(C)C(N)=Nc2cc(OCCCN3Cc4ccc(OCCc5cn(CC(=O)N6CCC(CCN7CCCC7)CC6)nn5)cc4C3)c(OCC3CC3)cc21`, the growth is 115% (inactive) in experiment [1]; 92% (inactive) in [3]; 94.6% (inactive) in experiment [4]; 105% (inactive) in experiment [5]; 101% (inactive) in experiment [6]; 114% (inactive) in experiment [7]. For the same molecule, the growth in experiment [8] was 97.2% (inactive); in experiment [9] it was 103% (inactive).

Take `CCOC(=O)N(O)c1ccc(/C=C/c2ccccc2)cc1`: the growth in experiment [1] is 66.7% (inactive); in [3], 76.7% (inactive) and 37.1% (inactive); in [10], 18.9% (inactive) and 3.82% (active); in experiment [4], 55.8% (inactive) and 43.5% (inactive); in [5], 94.1% (inactive) and 92.6% (inactive); in experiment [6] it was 8.91% (active) and 1.54% (active). In addition, the growth in experiment [8] is 94.4% (inactive) and 112% (inactive); in experiment [9], 74.7% (inactive) and 63.2% (inactive).

Take `[Cu+].[NH-][C@H]1C[N-]C(=O)[C@H]([C@H]2CCN=C(N)N2)[N-]C(=O)/C(=C\NC(N)=O)[N-]C(=O)[C@H](CNC(=O)C[C@@H](N)CCCN)[N-]C(=O)[C@H](CO)[N-]C1=O`: the growth in [1] was 96.1% (inactive); in experiment [3], 106% (inactive); in experiment [10] it was 113% (inactive); in [4], 99.9% (inactive); in experiment [5], 71.3% (inactive); in experiment [6], 109% (inactive). In addition, the growth in experiment [8] was 97% (inactive); in experiment [9] it was 103% (inactive).

Take `Cc1oc2c(Cc3ccc(NC(=O)c4ccc(Cl)cc4)cc3)ncnc2c1C(=O)NO`: the growth in experiment [1] is 71.2% (inactive); in [3], 98.5% (inactive); in experiment [10], 103% (inactive); in [4], 109% (inactive); in experiment [5], 94.1% (inactive); in [6], 103% (inactive). Also, the growth in experiment [7] was 95.8% (inactive); in [8], 113% (inactive); in experiment [9], 98.2% (inactive).

For the molecule `CCN1C(=O)N(c2ccccc2)C2NC(=S)N(/N=C/C=C/c3ccccc3)C21` (centres undefined), the growth in [1] was 7.28% (active); in experiment [3] it was 5.29% (active); in [10] it was 59.7% (inactive); in experiment [4] it was 34.3% (inactive); in [5] it was 24% (inactive); in experiment [6], 20.8% (inactive). Further, the growth in experiment [7] is 8.14% (active); in [9] it was 2.91% (active).
